Out of some 5,500 compounds screened, about 2,000 (36%) were called active. About 18% were inconclusive and are not listed. Cut-off read from the data, not from the text of the source: active = normalized growth mostly below about 0.91 (no sharp cut-off); inconclusive = no clear call, values can overlap the other calls; inactive = mostly above about 0.92. Some of the results follow.
Test: chemical genetic growth profiling, strain panel (AID 1159580);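 note: tested at 20 µM; growth read once vehicle control cultures reached saturation at 30 °C; 1 = growth at the plate median or of vehicle wells; lower values mean less growth of the strain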
Details: S. cerevisiae deletion strains, growth OD

Measured: normalized growth

O=C(c1ccc(OCCN2CCCCC2)cc1)c1c(-c2ccc(O)cc2)sc2cc(O)ccc12
active: locus YDR392W, strain spt3, stronger effect = lower value 0.41 | locus YER155C, strain BEM2 (second series), stronger effect = lower value 0.608 | locus YNL071W, strain lat1, stronger effect = lower value 0.854 | locus YPL055C, strain LGE1, stronger effect = lower value 0.826
inactive: locus YAL021C, strain ccr4, stronger effect = lower value 0.971 | locus YAL026C, strain drs2, stronger effect = lower value 0.987 | locus YAL030W, strain snc1, stronger effect = lower value 1.01 | locus YAL040C, strain CLN3, stronger effect = lower value 1.02 | locus YBL061C, strain skt5, stronger effect = lower value 1.01 | locus YBR009C, strain hhf1, stronger effect = lower value 1 | locus YBR023C, strain chs3, stronger effect = lower value 1.01 | locus YBR171W, strain sec66, stronger effect = lower value 1.04 | locus YBR231C, strain swc5, stronger effect = lower value 0.989 | locus YBR279W, strain paf1, stronger effect = lower value 1.02 | locus YCL011C, strain gbp2, stronger effect = lower value 1.02 | locus YCL016C, strain dcc1, stronger effect = lower value 1 | locus YCL061C, strain MRC1 (second series), stronger effect = lower value 0.998 | locus YCL061C, strain MRC1, stronger effect = lower value 1.01 | locus YCL069W, strain vba3, stronger effect = lower value 1.03 | locus YCR088W, strain abp1, stronger effect = lower value 1.02 | locus YDL005C, strain med2, stronger effect = lower value 1.04 | locus YDL040C, strain nat1, stronger effect = lower value 1.02 | locus YDR001C, strain nth1, stronger effect = lower value 1.02 | locus YDR069C, strain doa4, stronger effect = lower value 1.01 | locus YDR137W, strain rgp1, stronger effect = lower value 1.09 | locus YDR150W, strain NUM1, stronger effect = lower value 0.977 | locus YDR159W, strain sac3, stronger effect = lower value 0.984 | locus YDR195W, strain ref2 1.01 | locus YDR297W, strain sur2, stronger effect = lower value 1.01 | locus YDR334W, strain swr1, stronger effect = lower value 1.02 | locus YDR335W, strain msn5, stronger effect = lower value 1.03 | locus YDR363W, strain ESC2, stronger effect = lower value 0.983 | locus YEL003W, strain gim4, stronger effect = lower value 1.02 | locus YEL037C, strain rad23, stronger effect = lower value 1.04 | locus YEL061C, strain CIN8 (second series), stronger effect = lower value 1.03 | locus YER002W, strain NOP16, stronger effect = lower value 1 | locus YER015W, strain faa2, stronger effect = lower value 1.01 | locus YER016W, strain bim1, stronger effect = lower value 1.01 | locus YER111C, strain swi4, stronger effect = lower value 1.03 | locus YFR010W, strain ubp6, stronger effect = lower value 1.04 | locus YGL167C, strain pmr1, stronger effect = lower value 1.03 | locus YGL173C, strain kem1, stronger effect = lower value 1.01 | locus YGL227W, strain vid30, stronger effect = lower value 1.01 | locus YGL240W, strain doc1, stronger effect = lower value 0.967 | locus YGL253W, strain hxk2, stronger effect = lower value 1.02 | locus YHR013C, strain ard1, stronger effect = lower value 0.958 | locus YHR027C, strain rpn1, stronger effect = lower value 1.01 | locus YHR030C, strain SLT2, stronger effect = lower value 0.968 | locus YHR079C, strain IRE1, stronger effect = lower value 0.968 | locus YHR142W, strain chs7, stronger effect = lower value 0.983 | locus YJL092W, strain hpr5, stronger effect = lower value 1.01 | locus YJL095W, strain BCK1 (second series), stronger effect = lower value 1.02 | locus YJL095W, strain BCK1, stronger effect = lower value 1 | locus YJL115W, strain asf1, stronger effect = lower value 1.03 | locus YJL129C, strain trk1, stronger effect = lower value 1.01 | locus YJL154C, strain vps35, stronger effect = lower value 1.03 | locus YJL164C, strain tpk1, stronger effect = lower value 0.982 | locus YJL166W, strain qcr8, stronger effect = lower value 0.968 | locus YJL187C, strain SWE1, stronger effect = lower value 1.02 | locus YJR066W, strain TOR1, stronger effect = lower value 0.924 | locus YKL160W, strain elf1, stronger effect = lower value 0.982 | locus YKR026C, strain gcn3, stronger effect = lower value 1.01 | locus YKR091W, strain srl3, stronger effect = lower value 1.02 | locus YLL001W, strain dnm1, stronger effect = lower value 1.01 | locus YLL026W, stronger effect = lower value 1.01 | locus YLL041C, strain sdh2, stronger effect = lower value 1.02 | locus YLR027C, strain aat2, stronger effect = lower value 1.01 | locus YLR113W, strain HOG1, stronger effect = lower value 0.986 | locus YLR221C, strain rsa3, stronger effect = lower value 1 | locus YLR258W, strain gsy2, stronger effect = lower value 1.01 | locus YLR262C, strain YPT6 (second series), stronger effect = lower value 1.01 | locus YLR320W, strain mms22, stronger effect = lower value 0.911 | locus YLR342W, strain FKS1, stronger effect = lower value 1 | locus YLR357W, strain rsc2, stronger effect = lower value 0.964 | locus YLR370C, strain arc18, stronger effect = lower value 1.03 | locus YLR384C, strain iki3, stronger effect = lower value 1.04 | locus YML120C, strain ndi1, stronger effect = lower value 1.01 | locus YMR058W, strain fet3, stronger effect = lower value 1.01 | locus YMR125W, strain sto1, stronger effect = lower value 0.989 | locus YMR129W, stronger effect = lower value 1.02 | locus YMR205C, strain PFK2, stronger effect = lower value 0.981 | locus YMR231W, strain pep5, stronger effect = lower value 1.03 | locus YMR307W, strain GAS1, stronger effect = lower value 0.917 | locus YNL128W, strain TEP1, stronger effect = lower value 1.02 | locus YNL175C, strain NOP13, stronger effect = lower value 0.993 | locus YNL183C, strain NPR1, stronger effect = lower value 0.965 | locus YNL197C, strain WHI3, stronger effect = lower value 0.998 | locus YNL209W, strain ssb2, stronger effect = lower value 1.01 | locus YNL224C, strain SQS1, stronger effect = lower value 1.01 | locus YNL248C, strain rpa49, stronger effect = lower value 0.986 | locus YNL322C, strain KRE1 (second series), stronger effect = lower value 1.02 | locus YNR049C, strain mso1, stronger effect = lower value 1.02 | locus YOR001W, strain rrp6, stronger effect = lower value 1 | locus YOR070C, strain gyp1, stronger effect = lower value 1.02 | locus YOR080W, strain dia2, stronger effect = lower value 1.02 | locus YOR083W, strain WHI5 (second series), stronger effect = lower value 0.997 | locus YOR083W, strain WHI5, stronger effect = lower value 0.979 | locus YOR106W, strain vam3, stronger effect = lower value 0.987 | locus YOR231W, strain MKK1, stronger effect = lower value 0.995 | locus YOR265W, strain rbl2, stronger effect = lower value 1.01 | locus YOR270C, strain vph1, stronger effect = lower value 1.01 | locus YOR290C, strain snf2, stronger effect = lower value 0.995 | locus YPL051W, strain arl3, stronger effect = lower value 0.977 | locus YPL078C, strain atp4, stronger effect = lower value 0.985 | locus YPL106C, strain sse1, stronger effect = lower value 1.01 | locus YPL240C, strain hsp82, stronger effect = lower value 1.03 | locus YPL241C, strain CIN2, stronger effect = lower value 1 | locus YPL256C, strain CLN2, stronger effect = lower value 0.97
